Measured values from PubChem BioAssay AID1730 (National Center for Advancing Translational Sciences (NCATS), 2009).
Records with an inconclusive call do not appear. Active and inactive are the calls of the source. Calls follow the shape of the dose curve; as a rule, active = well fitted inhibition curve with a large enough effect; inconclusive = small, poorly fitted or top-dose-only effect; inactive = no such curve, though single readings can be large or run the other way.

Experiment: Counterscreen Assay for Inhibitors of the ERK Signaling Pathway using a Homogeneous Screening Assay
From the text: qHTS Assay for Inhibitors of the ERK Signaling Pathway using a Homogeneous Screening Assay
NIH Chemical Genomics Center [NCGC]
NIH Molecular Libraries Screening Centers Network [MLSCN]
Assay Submitter (PI): Dr. Wei Zheng, NCGC/NIH
The Ras/extracellular-signal-regulated kinase (ERK) mitogen activated protein (MAP) kinase signaling pathway (ERK1/2 cascade) plays is a key role in transmitting signals from the cell surface to the nucleus (Nishida and Gotoh 1993; Chang and Karin, 2001). The cascade is initiated by the small G-protein Ras, which recruits Raf […], where activation occurs. Alternatively, this pathway can be activated by elevating intracellular cAMP.
Activation of the ERK pathway is essential in increased cell division and cell survival. Sustained and constitutive activation of the ERK pathway, however, has been linked to uncontrolled cell proliferation, increased cell survival, and tumor progression. Thus, the ERK has been as an attractive target for cancer chemotherapy in the past few years (Sebolt-Leopold and Herrera, 2004). […]
Biotinylated rabbit IgG was used to perform a counter-screen in the context of an AlphaScreen assay kit provided by PerkinElmer. […] AC50 values were determined from concentration-response data modeled with the standard Hill equation. […]
(10) Detect the assay plate in an EnVision plate reader (PerkinElmer) using the AlphaScreen detection mode. […]

| Compound | outcome |
| --- | --- |
| CCN1C(=O)NC(=O)/C(=C/c2cc(C)n(-c3sc(C)c(C)c3C#N)c2C)C1=O | inactive |
| O=C1NC(=O)C(=Cc2ccccc2Oc2ccc(F)cc2)C(=O)N1 | inactive |
